# Test results taken from the supplement of paper PMC11732987, “Enantioselective OTUD7B fragment discovery through chemoproteomics screening and high-throughput optimisation” (Communications Chemistry, 2025).
# A number with no mark means an inactive call.
# Assays:
# Assay in all cases: log2 ratio of Biotin-Ahx-Ub-VS probe labelling (fragment/DMSO); higher = less target engagement (more negative = stronger competition), active = hit call of the paper (q ≤ 0.05, log2 ratio ≤ -1)
# Details in all cases: compound concentration: 200 uM; treatment time: 3 h
# USP19 = target: T1, USP19 (UniProt O94966)
# T1 sequence (whole entry): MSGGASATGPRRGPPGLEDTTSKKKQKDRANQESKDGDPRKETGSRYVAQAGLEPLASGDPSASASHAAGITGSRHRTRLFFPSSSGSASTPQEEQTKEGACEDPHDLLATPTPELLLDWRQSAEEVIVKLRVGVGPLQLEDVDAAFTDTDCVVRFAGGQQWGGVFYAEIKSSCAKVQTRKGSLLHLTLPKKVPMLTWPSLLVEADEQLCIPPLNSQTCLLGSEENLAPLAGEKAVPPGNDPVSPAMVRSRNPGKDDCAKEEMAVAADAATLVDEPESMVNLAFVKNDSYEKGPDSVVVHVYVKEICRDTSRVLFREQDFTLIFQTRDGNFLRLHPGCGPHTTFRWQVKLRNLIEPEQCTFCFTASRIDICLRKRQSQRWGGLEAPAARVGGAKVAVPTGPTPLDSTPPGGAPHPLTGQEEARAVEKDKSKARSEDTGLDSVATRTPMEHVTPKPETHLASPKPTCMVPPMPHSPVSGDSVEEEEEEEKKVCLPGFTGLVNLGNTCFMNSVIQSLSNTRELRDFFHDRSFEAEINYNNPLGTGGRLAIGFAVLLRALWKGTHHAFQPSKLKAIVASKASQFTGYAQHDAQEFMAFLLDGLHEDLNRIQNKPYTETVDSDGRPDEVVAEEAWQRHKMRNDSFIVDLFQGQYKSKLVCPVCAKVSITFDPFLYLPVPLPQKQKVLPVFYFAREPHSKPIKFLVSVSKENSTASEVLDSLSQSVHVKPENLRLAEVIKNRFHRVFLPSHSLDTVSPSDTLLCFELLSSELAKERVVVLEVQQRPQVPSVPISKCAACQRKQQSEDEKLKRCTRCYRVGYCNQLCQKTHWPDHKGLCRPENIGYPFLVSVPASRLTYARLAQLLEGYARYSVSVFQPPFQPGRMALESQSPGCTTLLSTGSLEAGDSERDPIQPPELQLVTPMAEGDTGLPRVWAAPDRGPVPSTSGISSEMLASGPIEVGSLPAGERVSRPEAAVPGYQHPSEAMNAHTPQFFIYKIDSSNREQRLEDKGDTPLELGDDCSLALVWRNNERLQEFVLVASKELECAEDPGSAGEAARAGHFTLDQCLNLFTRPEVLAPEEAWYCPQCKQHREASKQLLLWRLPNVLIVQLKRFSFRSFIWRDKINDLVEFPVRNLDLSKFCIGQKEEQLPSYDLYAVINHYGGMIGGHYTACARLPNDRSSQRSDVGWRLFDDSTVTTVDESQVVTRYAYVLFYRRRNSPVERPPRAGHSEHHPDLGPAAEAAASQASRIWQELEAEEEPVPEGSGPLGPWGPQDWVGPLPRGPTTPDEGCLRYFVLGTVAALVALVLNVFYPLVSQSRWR
# Procedure, shortened: (§1)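 Triplicate samples of HEK293T lysate, 495 µg each, received fragment at 200 µM or vehicle for 3 h, followed by Biotin-Ahx-Ub-VS (0.5 µM final) for 1 h. After NeutrAvidin enrichment of labelled DUBs and LysC/trypsin digestion, peptides were run by diaPASEF LC-MS/MS. The values are average log2 fragment/vehicle ratios from global-median-normalised Spectronaut label-free quantities, tested by unpaired t-test on proteins having ≥2 unique peptides.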
# USP24 = USP24 (UniProt Q9UPU5)
# Sequence of USP24 (Q9UPU5 whole entry): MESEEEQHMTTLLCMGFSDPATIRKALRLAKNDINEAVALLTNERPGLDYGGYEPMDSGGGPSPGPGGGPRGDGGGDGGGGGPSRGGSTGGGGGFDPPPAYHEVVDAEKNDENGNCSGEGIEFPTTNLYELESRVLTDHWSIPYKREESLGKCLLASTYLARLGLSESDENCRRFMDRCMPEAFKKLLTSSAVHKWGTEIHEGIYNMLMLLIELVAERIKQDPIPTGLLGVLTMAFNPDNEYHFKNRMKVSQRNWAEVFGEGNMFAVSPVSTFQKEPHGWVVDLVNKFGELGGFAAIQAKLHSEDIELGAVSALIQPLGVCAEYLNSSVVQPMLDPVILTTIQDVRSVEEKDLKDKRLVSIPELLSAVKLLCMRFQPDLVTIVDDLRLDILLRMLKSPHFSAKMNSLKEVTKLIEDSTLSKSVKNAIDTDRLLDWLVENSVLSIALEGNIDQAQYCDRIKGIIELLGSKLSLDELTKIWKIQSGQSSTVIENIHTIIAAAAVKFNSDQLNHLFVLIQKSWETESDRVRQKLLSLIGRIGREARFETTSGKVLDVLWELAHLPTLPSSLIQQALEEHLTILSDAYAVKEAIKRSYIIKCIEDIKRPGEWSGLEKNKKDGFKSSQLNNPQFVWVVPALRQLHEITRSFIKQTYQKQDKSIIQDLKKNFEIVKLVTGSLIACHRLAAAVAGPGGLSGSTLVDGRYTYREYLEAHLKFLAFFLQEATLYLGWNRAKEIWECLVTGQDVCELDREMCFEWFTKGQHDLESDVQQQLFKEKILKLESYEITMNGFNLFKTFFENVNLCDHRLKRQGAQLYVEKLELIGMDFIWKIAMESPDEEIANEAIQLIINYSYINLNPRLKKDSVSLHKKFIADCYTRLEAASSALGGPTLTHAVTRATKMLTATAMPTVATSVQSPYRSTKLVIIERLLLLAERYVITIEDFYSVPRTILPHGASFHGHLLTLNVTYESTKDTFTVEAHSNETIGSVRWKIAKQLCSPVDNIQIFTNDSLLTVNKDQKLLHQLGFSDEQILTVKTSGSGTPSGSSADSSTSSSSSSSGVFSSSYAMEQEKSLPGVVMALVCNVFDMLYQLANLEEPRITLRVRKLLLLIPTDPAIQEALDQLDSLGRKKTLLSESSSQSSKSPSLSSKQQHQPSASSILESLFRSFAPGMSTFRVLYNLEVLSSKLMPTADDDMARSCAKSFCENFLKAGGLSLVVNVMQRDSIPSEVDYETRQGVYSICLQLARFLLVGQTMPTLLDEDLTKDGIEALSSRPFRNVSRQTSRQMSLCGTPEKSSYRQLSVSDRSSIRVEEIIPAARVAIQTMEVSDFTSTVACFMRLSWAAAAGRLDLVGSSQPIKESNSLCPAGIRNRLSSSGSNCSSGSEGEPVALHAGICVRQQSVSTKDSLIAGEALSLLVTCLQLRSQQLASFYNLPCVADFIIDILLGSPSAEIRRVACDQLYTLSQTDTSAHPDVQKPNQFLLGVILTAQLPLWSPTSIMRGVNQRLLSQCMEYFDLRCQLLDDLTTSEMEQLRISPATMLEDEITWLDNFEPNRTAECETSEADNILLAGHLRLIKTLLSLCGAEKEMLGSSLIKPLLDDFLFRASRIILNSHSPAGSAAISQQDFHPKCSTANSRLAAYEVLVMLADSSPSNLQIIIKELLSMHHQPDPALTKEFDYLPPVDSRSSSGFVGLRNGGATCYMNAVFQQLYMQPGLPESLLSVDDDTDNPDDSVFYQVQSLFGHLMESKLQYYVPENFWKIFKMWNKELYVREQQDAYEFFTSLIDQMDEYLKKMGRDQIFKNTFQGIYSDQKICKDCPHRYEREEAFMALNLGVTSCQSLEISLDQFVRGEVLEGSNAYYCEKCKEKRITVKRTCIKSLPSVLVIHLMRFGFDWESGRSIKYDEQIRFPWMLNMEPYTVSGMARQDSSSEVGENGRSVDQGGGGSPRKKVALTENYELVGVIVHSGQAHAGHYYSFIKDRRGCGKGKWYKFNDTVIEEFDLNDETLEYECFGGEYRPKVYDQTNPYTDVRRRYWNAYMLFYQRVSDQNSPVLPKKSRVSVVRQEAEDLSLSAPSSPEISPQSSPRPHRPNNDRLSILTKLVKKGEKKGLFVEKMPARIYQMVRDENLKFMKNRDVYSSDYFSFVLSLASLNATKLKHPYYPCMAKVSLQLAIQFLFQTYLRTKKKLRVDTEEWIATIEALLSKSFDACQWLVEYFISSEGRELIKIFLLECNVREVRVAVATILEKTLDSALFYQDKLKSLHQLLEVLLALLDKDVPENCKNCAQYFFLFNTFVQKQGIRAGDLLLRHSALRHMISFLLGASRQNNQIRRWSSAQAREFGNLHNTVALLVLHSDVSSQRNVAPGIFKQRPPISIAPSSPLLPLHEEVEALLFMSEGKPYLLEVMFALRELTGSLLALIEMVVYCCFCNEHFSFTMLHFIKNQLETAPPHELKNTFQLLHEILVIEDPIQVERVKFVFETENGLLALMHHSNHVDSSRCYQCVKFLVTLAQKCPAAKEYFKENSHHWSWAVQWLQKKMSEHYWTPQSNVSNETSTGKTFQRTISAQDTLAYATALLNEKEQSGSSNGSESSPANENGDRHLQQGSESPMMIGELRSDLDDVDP
# Procedure, shortened: as §1
# USP25 = target: T2, USP25 (UniProt Q9UHP3)
# T2 sequence (whole entry): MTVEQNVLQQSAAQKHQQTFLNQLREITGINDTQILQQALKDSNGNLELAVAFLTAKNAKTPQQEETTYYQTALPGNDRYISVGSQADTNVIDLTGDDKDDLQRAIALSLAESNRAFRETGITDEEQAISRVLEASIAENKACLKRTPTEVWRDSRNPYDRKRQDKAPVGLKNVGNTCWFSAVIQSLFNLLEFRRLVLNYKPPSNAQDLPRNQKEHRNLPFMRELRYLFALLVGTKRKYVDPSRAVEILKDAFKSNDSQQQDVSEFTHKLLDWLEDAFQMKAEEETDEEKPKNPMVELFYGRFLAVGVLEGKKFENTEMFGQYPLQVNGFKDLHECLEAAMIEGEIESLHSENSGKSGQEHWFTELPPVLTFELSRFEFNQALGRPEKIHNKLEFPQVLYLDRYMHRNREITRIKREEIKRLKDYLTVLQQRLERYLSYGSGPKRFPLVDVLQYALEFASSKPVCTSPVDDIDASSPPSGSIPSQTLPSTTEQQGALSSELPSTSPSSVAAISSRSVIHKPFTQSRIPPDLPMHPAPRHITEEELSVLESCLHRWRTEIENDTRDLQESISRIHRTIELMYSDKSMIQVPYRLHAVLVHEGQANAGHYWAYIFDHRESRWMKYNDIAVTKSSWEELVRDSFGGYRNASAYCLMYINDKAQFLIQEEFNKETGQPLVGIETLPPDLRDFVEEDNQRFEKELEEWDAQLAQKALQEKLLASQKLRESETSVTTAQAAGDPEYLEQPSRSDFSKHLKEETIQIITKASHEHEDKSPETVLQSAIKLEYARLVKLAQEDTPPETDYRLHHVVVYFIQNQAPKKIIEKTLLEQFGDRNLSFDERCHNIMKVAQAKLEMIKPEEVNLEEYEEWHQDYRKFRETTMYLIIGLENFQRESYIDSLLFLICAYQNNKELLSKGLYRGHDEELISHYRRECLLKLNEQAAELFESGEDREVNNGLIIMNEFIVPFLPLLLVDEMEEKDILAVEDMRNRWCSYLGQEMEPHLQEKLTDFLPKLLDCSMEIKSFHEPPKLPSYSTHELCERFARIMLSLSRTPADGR
# Procedure, shortened: as §1
# USP28 = target: T3, USP28 (UniProt Q96RU2)
# T3 sequence (whole entry): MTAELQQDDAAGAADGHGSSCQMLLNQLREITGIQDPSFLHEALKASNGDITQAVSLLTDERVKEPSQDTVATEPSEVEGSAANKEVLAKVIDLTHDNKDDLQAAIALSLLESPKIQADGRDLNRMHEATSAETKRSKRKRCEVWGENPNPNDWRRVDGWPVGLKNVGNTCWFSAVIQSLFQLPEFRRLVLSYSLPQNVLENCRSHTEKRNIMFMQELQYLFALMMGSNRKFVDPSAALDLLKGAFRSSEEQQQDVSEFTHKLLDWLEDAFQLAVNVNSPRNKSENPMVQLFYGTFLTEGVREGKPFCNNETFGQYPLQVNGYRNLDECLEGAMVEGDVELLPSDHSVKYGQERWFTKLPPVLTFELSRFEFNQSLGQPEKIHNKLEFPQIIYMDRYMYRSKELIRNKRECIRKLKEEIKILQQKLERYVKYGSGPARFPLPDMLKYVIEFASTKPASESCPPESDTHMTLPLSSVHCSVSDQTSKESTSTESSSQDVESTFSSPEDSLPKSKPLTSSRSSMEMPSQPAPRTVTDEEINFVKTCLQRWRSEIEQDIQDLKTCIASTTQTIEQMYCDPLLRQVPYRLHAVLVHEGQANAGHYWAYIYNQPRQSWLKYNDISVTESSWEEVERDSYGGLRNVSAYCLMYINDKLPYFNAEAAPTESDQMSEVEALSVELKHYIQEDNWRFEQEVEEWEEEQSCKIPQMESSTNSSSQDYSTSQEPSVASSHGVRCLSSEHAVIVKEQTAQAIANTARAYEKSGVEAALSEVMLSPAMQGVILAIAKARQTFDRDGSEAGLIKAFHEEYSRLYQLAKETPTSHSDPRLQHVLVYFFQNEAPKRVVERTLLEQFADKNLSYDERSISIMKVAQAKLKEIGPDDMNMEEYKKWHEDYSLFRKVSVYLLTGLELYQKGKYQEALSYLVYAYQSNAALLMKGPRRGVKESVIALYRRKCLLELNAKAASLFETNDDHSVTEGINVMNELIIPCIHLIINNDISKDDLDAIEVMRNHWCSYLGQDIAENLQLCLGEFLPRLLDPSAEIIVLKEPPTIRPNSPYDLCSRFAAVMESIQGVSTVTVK
# Procedure, shortened: as §1
structure (smiles),measurement,setting,value
Cl.O=C(CCl)N1CCC(n2nc3ccccc3n2)CC1,log2 ratio of Biotin-Ahx-Ub-VS probe labelling,USP19,-0.666
same,log2 ratio of Biotin-Ahx-Ub-VS probe labelling,USP24,-1.08 (active)
same,log2 ratio of Biotin-Ahx-Ub-VS probe labelling,USP25,-0.61
same,log2 ratio of Biotin-Ahx-Ub-VS probe labelling,USP28,-0.611
